Experimental data from PubChem BioAssay (NCI).
The panel holds about 83,000 compounds, 20% with a hit somewhere; the sample as a whole holds those more often.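 A percent growth of 40 corresponds to 60% growth inhibition; 0 means no net growth; -100 means all cells died. Active threshold: below 10.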 A number with no mark means an inactive call. The source made the active and inactive calls.

Columns and labels:
Experiment in all cases: NCI-60 one-dose screen, 48 h (100 = growth as untreated, 0 = no growth, -100 = all killed)
Settings in all cases: 10 µM unless noted
NCI-H23 lung = tested on: NCI-H23 lung
NCI-H226 lung = tested on: NCI-H226 lung
HOP-62 NSCLC = tested on: HOP-62 NSCLC
NCI-H460 lung = tested on: NCI-H460 lung
HOP-92 NSCLC = tested on: HOP-92 NSCLC
NCI-H522 lung = tested on: NCI-H522 lung
A549/ATCC NSCLC = tested on: A549/ATCC NSCLC
786-0 renal = tested on: 786-0 renal
COLO 205 colon = tested on: COLO 205 colon
NCI-H322M lung = tested on: NCI-H322M lung

Compound | growth (NCI-H23 lung) | growth (NCI-H226 lung) | growth (HOP-62 NSCLC) | growth (NCI-H460 lung) | growth (HOP-92 NSCLC) | growth (NCI-H522 lung) | growth (A549/ATCC NSCLC) | growth (786-0 renal) | growth (COLO 205 colon) | growth (NCI-H322M lung) [%]
Nc1cccc(NC(=O)C(=O)Nc2cccc(N)c2)c1 | 105% | 93.6% | 96.1% | 117% | 89.8% | 91.7% | 97.1% | 68.5% | 127% | –
CC[n+]1ccc2c(c1)C(=O)c1nccc3c1c-2nc1ccccc13 | -27.9% (active) | -67.1% (active) | -27.6% (active) | -82.1% (active) | -11.9% (active) | -38% (active) | -4.31% (active) | -14.4% (active) | -23.8% (active) | –
CCOC(=O)c1c2ncccc2n2c(=O)n(-c3ccc(Cl)cc3)nnc12 | 92.7% | 104% | 71.7% | 69.7% | 101% | 71.1% | 81.8% | 97.1% | 109% | –
Clc1ccc(-c2nnc(COc3ccccc3Cl)o2)cc1 | 80.6% | 93.8% | 61.3% | 82.9% | 49.2% | 70.9% | – | 23.3% | 90.8% | –
Nc1nc(-c2ccc(F)cc2)cc(-c2cnn(-c3ccccc3)n2)n1 | – | 105% | 101% | 103% | 94.1% | 82.2% | 95.3% | 107% | 105% | 93.9
O=C1Nc2ccccc2C12CC(c1ccccc1)=NN2 (stereo not given) | 70% | 79.3% | 58.6% | 33.2% | 59.2% | 24.6% | 39.3% | 61.7% | 31.4% | –
CS(=O)(=O)c1c(Nc2ccccc2)n[nH]c1N | 105% | 105% | 109% | 110% | 85% | 100% | 95.9% | 96.7% | 105% | –
CC(C)[C@H]1COC(=O)N1[C@@H]1C(=O)N([C@@H](CCC(=O)N2CCN(C3CCCC3)CC2)C(=O)N[C@@H]2CCCc3ccccc32)[C@@H]1/C=C/c1cccc(Br)c1 | 64.7% | 74% | 59.5% | 31.6% | 44.7% | 27.4% | 25.7% | 44.3% | 24% | –
CCCCN(CCCC)Cc1c(C)[nH]c2cc(OC)ccc2c1=O | 107% | 103% | 88.9% | 103% | 65.3% | 94.6% | 95.4% | 105% | 101% | –
